CHO-K1 Ca antag: counter-screen for M1 antagonists: effect in parental CHO-K1 cells | ATP-induced calcium, Fluo-8 fluorescence | inhibition, % at 3 µM | hit rate 0.6% among 360,000;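 active = inhibition above a per-plate cutoff, the plate's mean sample inhibition plus 3 SD, cut at about 24% in these data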;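 also: 0% = DMSO plus EC80 ATP and 100% = DMSO alone without ATP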
CHO-K1 Ca ag: nonselective activator or artifact in parental CHO-K1 cells. Fluo-8 calcium fluorescence; scaled to maximal ATP response, vehicle zero. hit rate 0.48% among 360,000. AID 602248. activation, % at 3 µM; in the data active = activation above about 15%;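 also: untransfected CHO-K1 host cells lacking M1 receptor as counterscreen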
CHRM1 agonist: agonists of human M1 muscarinic receptor; CHO-K1 hM1, Fluo-8 calcium fluorescence, agonist mode; 0% DMSO, 100% acetylcholine EC100; P11229; AID 588814; hit rate 0.33% among 360,000; activation, % at 3 µM;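 active = activation above the run's mean compound activation plus 3 SD, cut at about 16% in these data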;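 also: peak over basal fluorescence ratio within a 140 s kinetic read after compound addition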
Target sequence (P11229 whole entry, looked up): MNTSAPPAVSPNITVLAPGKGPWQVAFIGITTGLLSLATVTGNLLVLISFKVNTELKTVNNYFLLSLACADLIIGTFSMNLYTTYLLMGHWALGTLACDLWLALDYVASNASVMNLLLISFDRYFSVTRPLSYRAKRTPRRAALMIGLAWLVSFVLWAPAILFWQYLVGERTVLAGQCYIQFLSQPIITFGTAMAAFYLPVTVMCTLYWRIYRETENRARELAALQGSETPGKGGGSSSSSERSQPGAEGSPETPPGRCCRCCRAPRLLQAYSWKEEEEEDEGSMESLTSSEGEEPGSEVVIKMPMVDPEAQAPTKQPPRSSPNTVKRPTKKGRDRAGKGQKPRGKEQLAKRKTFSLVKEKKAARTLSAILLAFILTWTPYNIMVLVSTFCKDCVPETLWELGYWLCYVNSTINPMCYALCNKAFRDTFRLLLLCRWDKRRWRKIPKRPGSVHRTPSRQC
M1 PAM: positive allosteric modulators of human M1 muscarinic receptor | P11229 | CHO-K1 hM1, Fluo-8 calcium fluorescence, ACh EC20; 0% = ACh EC20, 100% = maximal ACh | activation, % at 3 µM | hit rate 0.088% among 360,000 | AID 588819; in the data active = activation above about 19%, passing the limit was not always enough
M1 PAM parental: nonselective activator or artifact in parental CHO-K1 calcium assay; ATP EC20, Fluo-8 calcium fluorescence; 0% at ATP EC20, 100% at ATP max; activation, % at 3 µM; hit rate 0.02% among 360,000;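 active = activation above the run cutoff, the mean activation of all test compounds plus 3 SD, cut at about 40% in these data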;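 also: peak over basal fluorescence ratio in a 140 s read after ATP addition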
CHRM1 antagonist: human CHRM1 antagonism; inhibition, % at 3 µM; CHO-K1 hM1, Fluo-8 calcium fluorescence, ACh EC80 antagonist; hit rate 1.3% among 360,000;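 active = percent inhibition above its own plate's cutoff, namely the mean of that plate's compound wells plus 3 SD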;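 also: peak over basal fluorescence ratio during 140 s after agonist addition; 0% = ACh EC80 plus DMSO and 100% = DMSO alone without agonist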
Active calls of the source: *; ! = a repeat was not active. Shown are actives, neighbours in structure and some others; about 2.3% of the full set was active somewhere.

SMILES | CHO-K1 Ca antag | CHO-K1 Ca ag | CHRM1 agonist | M1 PAM | M1 PAM parental | CHRM1 antagonist
O=C(O)c1ccc(NS(=O)(=O)c2cc(Cl)ccc2Cl)cc1O | -4 | 1 | -1 | 11 | 20 | -12
COc1cc(NC(=O)N2CCc3nc(Nc4cc(Cl)cc(Cl)c4)ncc3C2)cc(OC)c1OC | -3 | 1 | -7 | -6 | 9 | 6
Cc1ccc(NS(=O)(=O)c2ccc(C(=O)OCC(=O)Nc3cc(C)on3)cc2)cc1 | 2 | 19* | 28* | 6 | 24 | 8
O=C(CN1C(=O)S/C(=C\C=C\c2ccccc2)C1=O)Nc1ccccc1C(=O)O | -6 | 1 | -4 | 10 | 17 | -17
CC1CCCCC12NC(=O)N(CC(=O)OCc1cccc(F)c1)C2=O (stereo unspecified) | -1 | 2 | -3 | 1 | 17 | 2
Cc1c(C(C)NC(=O)c2cc(COc3cccc4cnccc34)on2)cnn1C (stereo unspecified) | 5 | 16* | 1 | -8 | -12 | 7
CCCc1nc2ccccc2c(=O)n1CC(=O)c1ccc(F)cc1 | -8 | -1 | -5 | 10 | -3 | -11
OCC1(Cc2cccc(C(F)(F)F)c2)CCN(Cc2cc3ccccc3o2)CC1 | -10 | 1 | -5 | -4 | 6 | 0
Cn1nnnc1SCc1csc(C2C(C#N)=C(N)OC3=C2C(=O)CCC3)c1 (stereo unspecified) | 0 | 6 | -4 | -5 | 11 | 19
CC1CCc2nc(/C(C#N)=C/c3ccncc3)sc2C1 (stereo unspecified) | -9 | 1 | -9 | 15 | 13 | -9
COc1cc(SC)ccc1C(=O)Nc1cccc(C2OCCCO2)c1 | -2 | 1 | -7 | 11 | 13 | -13
COc1ccc([C@H]2C[C@H](O)[C@@H](n3cc(COC(=O)c4ccccc4)nn3)CN2Cc2cccs2)cc1 | 31* | 0 | -2 | 6 | -10 | -19
CCc1ccc(NC(=O)C(CC)c2ccccc2)cc1 (stereo unspecified) | -4 | 19* | 26* | -6 | 24 | 17
Nc1nonc1-n1nnc(C(=O)N/N=C/c2ccco2)c1-c1ccccc1 | -16 | 2 | 22* | 15 | 13 | -6
NNC(=O)[C@H](Cc1ccccc1)NC(=O)Nc1ccc2c(c1)OCCO2 | -4 | 0 | -7 | -22 | -13 | 36*
COc1cc(/C=C2\SC(=S)N(Nc3ncc(C(F)(F)F)cc3Cl)C2=O)ccc1O | 22 | 15 | 11 | -4 | 7 | 30*
O=C1c2cc(S(=O)(=O)N(CCO)CCO)ccc2-c2ccc(S(=O)(=O)N(CCO)CCO)cc21 | 3 | 16* | 0 | 9 | 18 | -14
NC(=Nc1nc(-c2ccccn2)cc2ccccc12)c1ccccn1 | 1 | 0 | -1 | -14 | -17 | 33*
C=CCn1c2ccccc2c2nnc(SCCN3CCCCC3)nc21 | -19 | 0 | -10 | -29 | 18 | 53*
Cc1onc(-c2ccccc2Cl)c1C(O)c1ccc(F)cc1 (stereo unspecified) | -18 | 1 | -7 | 1 | 5 | -6
O=C(NNC(=O)C1CCC1)c1ccc(F)cc1 | -14 | 0 | -1 | 9 | 12 | -16
COc1ccc(N(CC(=O)Nc2ccc(OC)c(Cl)c2)S(=O)(=O)c2c(C)noc2C)cc1 | -5 | 3 | -1 | -3 | 16 | 3
COC(=O)c1ccc(/C=N/NC(=O)c2ccc3nc[nH]c3c2)cc1 | -5 | 3 | 0 | -6 | -2 | 15
Cc1ccc(NC(=O)c2ccc([N+](=O)[O-])s2)cc1S(=O)(=O)N1CCOCC1 | 1 | 13 | 0 | -14 | -16 | 17
CCOC(=O)C1CCCN(CCC(=O)Nc2ccccc2)C1 (stereo unspecified) | -5 | 0 | 8 | -5 | 19 | 4
SMILES | CHO-K1 Ca antag | CHO-K1 Ca ag | CHRM1 agonist | M1 PAM | M1 PAM parental | CHRM1 antagonist
CC(C)N(CC#CC(O)(c1ccccc1)c1ccccc1)CCO | -10 | 1 | -8 | -25 | 22 | 84*
CCCc1nnc(SCC(=O)Nc2nccs2)o1 | -14 | 0 | 1 | 21 | 13 | -14
Cc1ccc(Cl)cc1N1CCN(C(=O)CCS(=O)(=O)c2ccc3c(c2)NC(=O)CO3)CC1 | 5 | 15* | 5 | -19 | -17 | 37*
CC(=O)c1cccc(N(CC(=O)NC2CCCC2)C(=O)c2csnn2)c1 | -4 | 0 | -3 | 6 | -10 | -6
CCOCCn1ccc2c(OCC(=O)Nc3ccccc3OC)cccc2c1=O | 12 | 4 | -3 | -14 | -28 | 30*
CCOC(=O)c1ccccc1NC(=O)COC(=O)CSc1ccccc1 | -11 | 1 | 2 | 13 | 16 | -16
O=C(c1cc(-c2ccc(Cl)cc2Cl)on1)N1CCN(C(=O)c2ccco2)CC1 | 25* | -1 | 8 | 14 | -7 | -20
COc1ccc(NC(=O)CCN2CCN(S(=O)(=O)c3ccc(C(C)C)cc3)CC2)cc1 | -38 | 18* | 3 | 5 | 21 | -6
COc1ccccc1CC(=O)Nc1ccc(S(=O)(=O)N2CC(C)CC(C)C2)cc1 (stereo unspecified) | -18 | 0 | -7 | 5 | 11 | -10
CCOc1ccc(-c2c(C(=O)N/N=C/c3ccc(C)o3)nnn2-c2nonc2N)cc1 | -8 | 3 | -2 | -11 | 0 | 7
CCOC(=O)C1CCCN(C(=O)c2[nH]c(C(F)(F)F)nc2-c2ccccc2)C1 (stereo unspecified) | 0 | 0 | 17* | -10 | -8 | -9
COc1ccc(NC(=O)C2Cc3c(-c4ccc5c(c4)OCO5)ccnc3O2)cc1OC (stereo unspecified) | 6 | 11 | 2 | -15 | -2 | 33*
CCOC(=O)C1(CCc2ccccc2)CCN(C(=O)CCn2cncn2)CC1 | 1 | 0 | -4 | -6 | -9 | -1
Cc1ccc([C@@H]2C[C@H]3[C@@H](CN2S(=O)(=O)c2ccc(C)cc2)C(=O)C[C@@H](c2ccc(Cl)cc2)N3S(=O)(=O)c2ccc(C)cc2)cc1 | -12 | 1 | -1 | -1 | 16 | 2
Clc1ccc(SCCOCCN2CCCCC2)cc1 | -7 | 2 | -11 | -22 | 17 | 28*
COc1ccc(C(=O)OCCN2CCCCC2)cc1 | -1 | 0 | -14 | 9 | 11 | -8
Cc1ccc(S(=O)(=O)N2C[C@H]3C(=O)C[C@@H](c4ccccc4F)N(S(=O)(=O)c4ccc(C)cc4)[C@H]3C[C@H]2c2ccccc2)cc1 | 31* | 0 | 12 | 12 | -9 | -6
CN(C)C(CNC(=O)CCS(=O)(=O)c1ccccc1)c1ccccc1 (stereo unspecified) | -16 | 1 | -9 | 7 | 17 | -7
O=C(CN1CCN(c2ccccc2O)CC1)Nc1ccc2c(c1)CCC2 | 5 | -1 | 3 | 4 | -4 | -1
NC(=O)c1ccc(/C=N/O)nc1 | 1 | 0 | 1 | 0 | -6 | 12
Cc1ccc2[nH]c3c(N4CCc5ccccc5C4)ncnc3c2c1 | 35* | 10 | 4 | -15 | -4 | 30*
CCOC(=O)C1C(=O)CC(C)(O)C(C(=O)OCC)C1c1ccc(N(CC)CC)cc1 (stereo unspecified) | -1 | 1 | -4 | 9 | 9 | -29
